A short description of assay [1]: qHTS assay to identify small molecule antagonists of the estrogen related receptor (ERR) signaling pathway from Tox21 library - cell viability counter screen (AID 1224834). Also: nearly all actives have a fitted effect of over 30% in size. Also: potency is read from the fitted curve at half-maximal effect. The method, boiled down:
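CellTiter-Fluor fluorescence, read after 30 min at 37 C, measures viability of ERR cells. Cells plated at 2,000/well and incubated 6 h before pin-tool compound addition, then exposed 17.5 hours at 37 C.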
In general terms: Quantitative high-throughput screening tests each substance at several concentrations.

Assay [2] concerns the target Luciferin 4-monooxygenase (Photinus pyralis) (UniProt P08659). Put plainly: qHTS assay to identify small molecule inhibitors of firefly luciferase (AID 1224835). Also: nearly all actives have a fitted effect of over 25% in size. The procedure, abridged: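 Biochemical qHTS: compounds run as interplate titrations against purified firefly enzyme, with D-luciferin and ATP each at its KM concentration. Light output recorded by CCD imaging.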

Assay [3] in a line: qHTS assay to identify small molecule agonists of the constitutive androstane receptor (CAR) signaling pathway - cell viability counter screen (AID 1224836). Also: nearly all actives have a fitted effect of over 45% in size. The procedure, abridged:
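HepG2 cells stably carrying hCAR and a CYP2B6-2.2kb reporter were plated 4 h, then given compounds at 15 concentrations plus PK11195 (final 0.75 uM). After 23 h at 37 C, viability was read by CellTiter-Fluor fluorescence.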

A short description of assay [4]: qHTS assay to identify small molecule antagonists of the constitutive androstane receptor (CAR) signaling pathway - cell viability counter screen (AID 1224837). Also: nearly all actives have a fitted effect of over 45% in size. The procedure, abridged: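 Cytotoxicity counter-screen: CellTiter-Fluor fluorescence after 23 h compound exposure (15-point qHTS) in double-stable HepG2-CYP2B6-hCAR cells, with 50 nM CITCO added.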
A short description of assay [5]: qHTS assay to identify small molecule antagonists of the estrogen related receptor signaling pathway with the pleiotropic PPARgamma coactivator (PGC) from Tox21 10K library - cell viability counter screen (AID 1224840; active = well fitted cell-killing curve with a large enough effect in the repeat runs, not every such curve was filed as active; also: nearly all actives have a fitted effect of over 40% in size). The procedure, abridged: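 Counter-screen for cytotoxicity: after 17.5 h compound exposure at 37 C, CellTiter-Fluor reagent added to PGC/ERR cells for 30 min and fluorescence read. Cells were seeded at 2,000 per well 6 h before dosing.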

Assay [6] in a line: qHTS assay to identify small molecule antagonists of the estrogen related receptor signaling pathway with the pleiotropic PPARgamma coactivator (PGC) from Tox21 10K library (AID 1224841; call rule not given here; also: actives are mostly falling curves and most rising ones were filed inactive; nearly all actives have a fitted effect of over 50% in size). The method, boiled down:
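Luminescence (One-Glo, 30 min at room temperature) after 18 h compound treatment at 37 C of PGC/ERR reporter cells plated at 2,000 cells/well and settled 6 h beforehand.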

The nature of assay [7]: qHTS assay to identify small molecule agonists of the estrogen related receptor signaling pathway with the pleiotropic PPARgamma coactivator (PGC) from Tox21 10K library (AID 1224842). Also: nearly all actives have a fitted effect of over 15% in size. The method, boiled down: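 PGC/ERR reporter cell line, 2,000 cells per well, incubated 6 h at 37 C before 23 nL compound in DMSO was added. After 18 h at 37 C, One-Glo luminescence read following 30 min at room temperature.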

In assay [8] the target is Thyrotropin receptor (Homo sapiens) (UniProt P16473). The assay is described as follows: qHTS assay to identify small molecule agonists of the thyroid stimulating hormone receptor (TSHR) signaling pathway (AID 1224843; calls by dose curve; also: nearly all actives have a fitted effect of over 45% in size). The procedure, abridged: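 Agonist-mode screen: TSHR HEK293 cells received test chemicals for half an hour at room temperature, then HTRF cAMP detection reagents for one hour prior to fluorescence measurement. Each chemical ran as a 15-concentration series, triplicated.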

Assay [9] is described as follows: qHTS assay to identify small molecule agonists of the hypoxia (HIF-1) signaling pathway - cell viability counter screen (AID 1224844; calls by dose curve; also: nearly all actives have a fitted effect of over 50% in size). The procedure, abridged: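 Cytotoxicity measured by CellTiter-Glo ATP luminescence in the wells also read for beta-lactamase signal. Cells were HRE-bla ME-180 (2,000/well, 0.5% dialyzed FBS), exposed to compounds for 17 h at 37C.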

A short description of assay [10]: qHTS assay to identify small molecule agonists of H2AX (AID 1224845; active = well fitted activation curve with a large enough effect in the signal ratio in the repeat runs, not every such curve was filed as active; the % refers to the signal ratio). The procedure, abridged: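 Wild-type CHO-K1 cells, plated overnight, exposed 3hr at 37C to 15 concentrations (0.76% DMSO final). Lysed, then HTRF anti-pH2AX (S139) cryptate and anti-H2AX-d2 antibodies, 24 hr room temperature; 665/620 nm emission read.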
Assay [11] in a line: qHTS assay to identify small molecule agonists of the hypoxia (HIF-1) signaling pathway (AID 1224846; active = well fitted activation curve with a large enough effect in the signal ratio in the repeat runs, not every such curve was filed as active; the % refers to the signal ratio). The method, boiled down:
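Compounds added to ME-180 cells carrying hypoxia-response-element beta-lactamase reporter (0.5% dialyzed FBS, 5 h preplating), 17 h at 37C; agonist activity detected by CCF4-AM B/G FRET read-out.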

The nature of assay [12]: qHTS assay to identify small molecule agonists of H2AX - cell viability counter screen (AID 1224847; calls by dose curve; also: top concentration of the series differs between compounds; nearly all actives have a fitted effect of over 30% in size). The procedure, abridged: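 Wild-type CHO-K1 cells (10% FBS medium) were plated overnight at 37C, exposed to compounds at 15 concentrations for 3 hr at 37C (0.76% DMSO final), and viability was read as CellTiter-Glo luminescence after 30 min at room temperature.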
Assay [13] can be described thus: qHTS assay to identify small molecule antagonists of the estrogen related receptor (ERR) signaling pathway from Tox21 library (AID 1224848). Also: nearly all actives have a fitted effect of over 50% in size. The procedure, abridged: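 Quantitative high-throughput format: ERR reporter cells (2,000/well) pre-incubated 6 h, treated 18 h at 37 C with compounds in DMSO alongside positive and negative controls, then read by ONE-Glo luminescence.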

The nature of assay [14]: qHTS assay to identify small molecule agonists of the estrogen related receptor (ERR) signaling pathway from Tox21 library (AID 1224849; calls by dose curve; also: nearly all actives have a fitted effect of over 15% in size). The following applies: ERR reporter cell line, ONE-Glo luciferase, 18 h. The procedure, abridged: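 Luminescent agonist read-out (One-Glo, 30-minute room-temperature incubation) following 18-hour compound treatment at 37 C of the ERR cell line, which had been plated 6 hours before dosing.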

A short description of assay [15]: qHTS RealTime-Glo MT Cell Viability Assay in HepG2 cells - 24 hour (AID 1224867). Also: nearly all actives have a fitted effect of over 50% in size. The method, boiled down:
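HepG2 cells were seeded at 600 cells/well together with NanoLuc luciferase and a cell-permeant prosubstrate, preincubated 5 h at 37 C/5% CO2, then pin-dosed with compounds in DMSO. Nonlytic luminescence from viable cells was read at each time point.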

Assay [16] in a line: qHTS RealTime-Glo MT Cell Viability Assay in HEK293 cells - 32 hour (AID 1224868). Also: nearly all actives have a fitted effect of over 50% in size. Also: potency is read from the fitted curve at half-maximal effect. The method, boiled down:
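HEK293 cells were seeded at 600 cells/well together with NanoLuc luciferase and cell-permeant prosubstrate, preincubated 5 h at 37 C/5% CO2, then given compound in DMSO by pintool. Luminescence from viable-cell prosubstrate reduction was read repeatedly over 40 h.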

Assay [17] is described as follows: A CellTox Green Cytotoxicity Assay to monitor cytotoxicity in HEK293 cells - 0 hour (AID 1224869). Also: nearly all actives have a fitted effect of over 50% in size. The procedure, abridged:
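Fluorescence from a DNA-binding dye excluded by viable cells was measured repeatedly in the same HEK293 wells (600 cells/well) during continuous compound exposure at 37 C. Each assay gives one read point: 0, 8, 16, 24, 32 or 40 h.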

Assay [18] can be described thus: qHTS RealTime-Glo MT Cell Viability Assay in HepG2 cells - 40 hour (AID 1224870). Also: nearly all actives have a fitted effect of over 50% in size. The procedure, abridged:
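HepG2 cells (600/well) mixed with RealTime-Glo MT reagent, settled 5 h at 37 C/5% CO2 before compound addition. Nonlytic NanoLuc luminescence from viable-cell prosubstrate reduction read repeatedly during 40 h treatment at 37 C.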

For assay [19], the target named is Nuclear receptor subfamily 1 group I member 3 (Homo sapiens) (UniProt Q14994). The assay is described as follows: qHTS assay to identify small molecule antagonists of the constitutive androstane receptor (CAR) signaling pathway (AID 1224838).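 Also: HepG2 cells stably expressing hCAR with CYP2B6 luciferase reporter stimulated by CITCO; nearly all actives have a fitted effect of over 40% in size.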 The procedure, abridged: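 Antagonism measured as luciferase signal (ONE-Glo, 30 min, room temperature) in CAR-stimulated cells: HepG2-CYP2B6-hCAR double-stable line exposed 24 hr at 37 C to compound in a 15-point series plus 50 nM CITCO.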

Values without a mark were called inactive. Results filed as inconclusive are left out. Activity calls are given as the source filed them. Unless noted, calls follow the shape of the dose curve; as a rule, active = well fitted curve in the direction sought with a large enough effect in the repeat runs; inconclusive = weak or mixed curves; inactive = no such curve, though single readings can be large; an effect the other way counts as inactive or inconclusive.

The values below come from PubChem BioAssay (Tox21).
% is scaled to controls: 0 for no effect and ±100 for the full control effect.

Chain of Luciferin 4-monooxygenase (Photinus pyralis) (P08659 whole entry, looked up): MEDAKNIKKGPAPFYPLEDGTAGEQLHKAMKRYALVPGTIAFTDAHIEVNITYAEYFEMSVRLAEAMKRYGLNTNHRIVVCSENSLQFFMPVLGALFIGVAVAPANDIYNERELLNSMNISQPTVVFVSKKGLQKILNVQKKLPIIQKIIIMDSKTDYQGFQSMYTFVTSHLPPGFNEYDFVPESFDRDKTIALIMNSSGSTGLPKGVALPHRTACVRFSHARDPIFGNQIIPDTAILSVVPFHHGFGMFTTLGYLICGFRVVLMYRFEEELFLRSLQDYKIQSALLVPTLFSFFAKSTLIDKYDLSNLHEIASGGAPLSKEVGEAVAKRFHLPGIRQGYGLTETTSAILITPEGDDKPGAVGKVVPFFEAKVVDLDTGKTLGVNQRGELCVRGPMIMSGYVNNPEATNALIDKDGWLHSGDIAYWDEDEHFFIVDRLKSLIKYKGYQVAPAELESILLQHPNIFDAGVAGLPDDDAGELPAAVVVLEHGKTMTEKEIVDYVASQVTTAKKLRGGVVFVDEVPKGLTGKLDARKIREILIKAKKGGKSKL
Chain of Thyrotropin receptor (Homo sapiens) (P16473 whole entry, looked up): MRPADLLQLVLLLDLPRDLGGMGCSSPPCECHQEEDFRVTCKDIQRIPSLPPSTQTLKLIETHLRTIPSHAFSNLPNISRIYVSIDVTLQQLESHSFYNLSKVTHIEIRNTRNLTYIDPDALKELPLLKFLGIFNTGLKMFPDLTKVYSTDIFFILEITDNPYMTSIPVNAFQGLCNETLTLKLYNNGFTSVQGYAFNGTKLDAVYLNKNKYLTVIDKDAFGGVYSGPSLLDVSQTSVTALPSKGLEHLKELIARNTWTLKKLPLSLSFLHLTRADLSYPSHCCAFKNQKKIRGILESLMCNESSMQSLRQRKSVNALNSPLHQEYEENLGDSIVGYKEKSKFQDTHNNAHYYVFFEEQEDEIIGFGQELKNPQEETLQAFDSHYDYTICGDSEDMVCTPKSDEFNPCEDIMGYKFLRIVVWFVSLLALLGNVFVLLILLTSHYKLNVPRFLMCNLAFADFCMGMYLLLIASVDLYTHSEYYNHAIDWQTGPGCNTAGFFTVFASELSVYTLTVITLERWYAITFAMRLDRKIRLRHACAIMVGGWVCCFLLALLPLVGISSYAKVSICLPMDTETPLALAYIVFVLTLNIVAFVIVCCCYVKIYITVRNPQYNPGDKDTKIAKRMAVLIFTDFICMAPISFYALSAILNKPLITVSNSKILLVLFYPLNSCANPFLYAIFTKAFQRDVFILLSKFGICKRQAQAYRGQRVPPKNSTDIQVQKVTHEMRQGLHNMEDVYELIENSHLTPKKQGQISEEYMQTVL
Chain of Nuclear receptor subfamily 1 group I member 3 (Homo sapiens) (Q14994 whole entry, looked up): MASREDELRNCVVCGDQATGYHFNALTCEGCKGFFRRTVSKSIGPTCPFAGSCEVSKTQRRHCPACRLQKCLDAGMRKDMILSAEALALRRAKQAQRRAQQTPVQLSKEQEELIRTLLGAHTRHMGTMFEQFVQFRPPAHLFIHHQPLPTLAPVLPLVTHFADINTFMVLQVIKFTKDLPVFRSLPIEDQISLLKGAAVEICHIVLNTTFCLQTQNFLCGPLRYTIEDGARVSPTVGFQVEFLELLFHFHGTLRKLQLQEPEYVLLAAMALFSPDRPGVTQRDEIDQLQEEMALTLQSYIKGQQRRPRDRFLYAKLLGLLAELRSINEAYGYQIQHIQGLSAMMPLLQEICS

As to `CC(C)(c1cc(Br)c(OCC(Br)CBr)c(Br)c1)c1cc(Br)c(OCC(Br)CBr)c(Br)c1` (configuration not stated), the Potency entry in assay [1], in assay [2], in [3], in assay [4], in assay [5] and in [6] was “inactive” in each case. The Potency result in assay [7], in assay [8], in assay [9], in [10], in assay [11] and in assay [12] was “inactive” throughout. The Potency result in assay [13], in assay [15], in assay [16], in assay [17] and in assay [18] was “inactive” each time. In [14] (at 42.5 µM (top of the series)), the activity change, positive = activation was 2.35%.
As to `Cc1cccc(C)c1NC(=O)c1ccc(N)cc1`, the Potency entry in assay [1], in [2], in assay [3], in [4], in [5] and in assay [6] was “inactive” throughout. The Potency entry in assay [7], in [8], in assay [9], in assay [10], in [11] and in [12] was “inactive” in each case. For the same compound, the Potency entry in assay [13], in assay [15], in [16] and in assay [18] was “inactive” throughout. Further, in assay [14] (at 42.5 µM (top of the series)), the activity change, positive = activation is 5.09%.
On to `Cc1c(N)cccc1C(F)(F)F`, for which the Potency entry in [1], in assay [2], in assay [3], in [4], in assay [5] and in assay [6] was “inactive” each time. For the same compound, the Potency entry in [7], in assay [8], in [9], in [10], in assay [11] and in [12] was “inactive” throughout. The Potency entry in [13], in assay [15], in assay [16], in assay [17] and in assay [18] was “inactive” each time. The activity change, positive = activation in assay [14] (at 42.5 µM (top of the series)) is 6.86%.
Turning to `CCCCCc1ccc(Cl)cc1`, the Potency entry in assay [1], in assay [2], in assay [3], in assay [4], in assay [5] and in [6] was “inactive” throughout. Moreover, the Potency entry in assay [7], in [8], in [9], in assay [10], in assay [11] and in assay [13] was “inactive” throughout. The Potency entry in assay [15], in [17] and in assay [18] was “inactive” each time. Also, the activity change, positive = activation in assay [14] (at 92.4 µM (top of the series)) is -14.2%. Besides, in assay [16], the Potency is 15.5 µM (active).
Turning to `CCO[Si](OCC)(OCC)OCC`, the Potency result in assay [1], in assay [2], in assay [3], in [4], in assay [19] and in [5] was “inactive” throughout. The Potency entry in assay [8], in [10], in assay [11], in [12], in assay [15] and in [16] was “inactive” each time. In addition, the Potency entry in assay [17] and in [18] was “inactive” each time.
In the case of `CCC(C)n1ncn(-c2ccc(N3CCN(c4ccc(OC[C@H]5CO[C@](Cn6cncn6)(c6ccc(Cl)cc6Cl)O5)cc4)CC3)cc2)c1=O` (some centres not stated), the Potency in [1] was 3.76 µM (active). Moreover, the Potency entry in assay [2], in assay [3], in [4], in assay [19], in assay [5] and in assay [8] was “inactive” each time. Besides, the Potency result in assay [10] and in assay [17] was “inactive” each time.
Regarding `O[C@@H]([C@H](O)[C@H](O)CBr)[C@H](O)CBr`, the Potency entry in assay [1], in assay [2], in [3], in assay [4], in assay [5] and in [8] was “inactive” throughout. For the same compound, the Potency entry in assay [9], in [10], in [11], in [12], in [15] and in assay [16] was “inactive” each time. For the same compound, the Potency entry in assay [17] and in assay [18] was “inactive” each time.
